Assay results: article PMC5540273 (PLoS ONE, 2017)

Tests used:
Conditions in all cases: concentration: 1 μM, replicates: in singlicate; n = 1
MARK3 = system: MARK3
MARK4 = system: MARK4
MAST1 = system: MAST1
MEK1 = system: T1, MEK1
T1 construct: gene MAP2K1

MEK2 = system: T2, MEK2
T2 construct: gene MAP2K2

MEK3 = system: T3, MEK3
T3 construct: gene MAP2K3

MEK4 = system: T4, MEK4
T4 construct: gene MAP2K4

MEK5 = system: T5, MEK5
T5 construct: gene MAP2K5

MEK6 = system: T6, MEK6
T6 construct: gene MAP2K6

MELK = system: MELK
MERTK = system: MERTK
MET = system: MET
MINK = system: T7, MINK
T7 construct: gene MINK1

MKK7 = system: MKK7
MKNK1 = system: MKNK1
MKNK2 = system: MKNK2
MLCK = system: T8, MLCK
T8 construct: gene MYLK3

MLK1 = system: T9, MLK1
T9 construct: gene MAP3K9

MLK2 = system: MLK2
MLK3 = system: MLK3
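Also: KINOMEscan kinase panel screen.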

Row | Compound | %Inh (MARK3) | %Inh (MARK4) | %Inh (MAST1) | %Inh (MEK1) | %Inh (MEK2) | %Inh (MEK3) | %Inh (MEK4) | %Inh (MEK5) | %Inh (MEK6) | %Inh (MELK) | %Inh (MERTK) | %Inh (MET) | %Inh (MINK) | %Inh (MKK7) | %Inh (MKNK1) | %Inh (MKNK2) | %Inh (MLCK) | %Inh (MLK1) | %Inh (MLK2) | %Inh (MLK3)
1 | COc1ccc(Nc2nccc(N3CCC(NC(=O)Nc4ccc5c(c4)OCO5)C3)n2)cc1 (stereo not drawn) [GSK1379745] | 13% | 9% | 0% | 0% | 0% | 0% | 25% | 32% | 0% | 0% | 34% | 20% | 3% | 24% | 21% | 6% | 31% | 6% | 19% | 38%
2 | CS(=O)(=O)CCNCc1ccc(-c2ccc3ncnc(Nc4ccc(OCc5ccccc5)c(Cl)c4)c3c2)o1.Cl [GW574783] | 3% | 9% | 23% | 10% | 0% | 3% | 15% | 85% | 0% | 23% | 5% | 0% | 0% | 71% | 26% | 0% | 0% | 0% | 31% | 10%
3 | CSc1nn2c(=O)cc(N3CCOCC3)nc2n1Cc1cccc(Cl)c1Cl [GSK2347225] | 2% | 3% | 0% | 0% | 5% | 0% | 33% | 48% | 0% | 18% | 40% | 0% | 21% | 0% | 20% | 2% | 13% | 0% | 4% | 11%
4 | Cc1cc(N2CCC(NS(=O)(=O)c3ccc(F)cc3)CC2)nc(Nc2cccc(C#N)c2)n1.O=C(O)C(F)(F)F [GSK1653537] | 0% | 9% | 0% | 0% | 0% | 0% | 78% | 19% | 62% | 5% | 39% | 0% | 0% | 0% | 7% | 3% | 0% | 12% | 0% | 15%
5 | COC(=O)c1cccc(NC(=O)NCCNc2ccnc(Nc3ccc(F)cc3)n2)c1 [GSK1379883] | 0% | 2% | 0% | 1% | 0% | 0% | 13% | 9% | 0% | 17% | 18% | 0% | 0% | 0% | 7% | 5% | 0% | 0% | 8% | 6%
6 | Cc1ccc(NC(=O)c2cccc(C#N)c2)cc1-c1ccc(C(=O)Nc2ccncc2)cc1 [GSK1398463] | 0% | 0% | 17% | 0% | 10% | 0% | 0% | 4% | 31% | 0% | 0% | 0% | 0% | 0% | 0% | 23% | 0% | 0% | 24% | 0%
7 | FC(F)(F)c1cc(Nc2nccc(-c3c(-c4ccc(Cl)cc4)nn4ncccc34)n2)ccc1Cl [GW829351] | 0% | 17% | 20% | 6% | 21% | 0% | 0% | 1% | 0% | 0% | 11% | 0% | 0% | 0% | 0% | 0% | 10% | 0% | 4% | 0%
8 | CC(C)(C)OC(=O)NC1CCCN(c2cc(-c3ccc4c(N)n[nH]c4c3)nc(N)n2)C1 (stereo not drawn) [GSK2286096] | 0% | 0% | 0% | 100% | 0% | 0% | 7% | 30% | 0% | 0% | 18% | 0% | 11% | 0% | 12% | 10% | 0% | 0% | 0% | 0%
9 | CCc1nc(-c2cccc(N(C)S(=O)(=O)c3ccccc3)c2)c(-c2ccnc(Nc3ccc(N4CCN(C(C)=O)CC4)nc3)n2)s1 [GSK1645895] | 0% | 0% | 0% | 0% | 3% | 3% | 0% | 99.9% | 24% | 0% | 11% | 0% | 18% | 0% | 0% | 6% | 0% | 0% | 0% | 0%
10 | OCCOCCn1ccc2ncnc(Nc3ccc(Oc4cccc(Cl)c4)c(Cl)c3)c21 | 0% | 31% | 0% | 8% | 40% | 0% | 0% | 89% | 0% | 0% | 0% | 0% | 0% | 0% | 0% | 3% | 0% | 0% | 37% | 22%
11 | Nc1nc(-c2ccccn2)c(-c2ccnc3ccccc23)s1 [GW548057] | 4% | 0% | 9% | 8% | 12% | 2% | 12% | 32% | 10% | 26% | 2% | 0% | 56% | 14% | 1% | 0% | 0% | 0% | 0% | 0%
12 | Fc1ccc(-c2ncn(CCCNCc3ccccc3)c2-c2ccncc2)cc1 | 5% | 0% | 28% | 26% | 20% | 30% | 0% | 31% | 17% | 5% | 35% | 0% | 3% | 10% | 28% | 0% | 0% | 4% | 0% | 0%
13 | CN1CCC(n2cnc(-c3ccc(F)cc3)c2-c2ccnc(NC3CCNCC3)n2)CC1 [SB-229482] | 0% | 6% | 27% | 0% | 0% | 18% | 0% | 0% | 0% | 0% | 0% | 0% | 0% | 11% | 0% | 32% | 0% | 38% | 5% | 0%
14 | Cc1ccc(C)c(NC(=O)NCCNc2ccnc(Nc3ccc(F)cc3)n2)c1 [GSK1379878] | 0% | 9% | 0% | 0% | 0% | 11% | 0% | 43% | 0% | 4% | 2% | 0% | 0% | 0% | 0% | 0% | 0% | 0% | 0% | 4%
15 | Cl.Cl.c1ccc(-c2cc3ccncc3cc2OC2CCNCC2)cc1 [GSK1122999] | 0% | 5% | 0% | 0% | 5% | 0% | 23% | 16% | 0% | 17% | 46% | 0% | 6% | 0% | 29% | 4% | 10% | 0% | 0% | 23%
16 | COC(=O)c1c(-c2ccccc2)c2cc(Cl)ccc2c(=O)n1Cc1ccc(S(C)(=O)=O)cc1 | 0% | 0% | 0% | 0% | 29% | 9% | 10% | 0% | 4% | 0% | 8% | 0% | 0% | 0% | 0% | 0% | 0% | 0% | 0% | 4%
17 | Nc1nc(-c2cccnc2)c(-c2ccnc3ccccc23)s1 [GW684083] | 0% | 0% | 22% | 0% | 0% | 0% | 1% | 70% | 0% | 6% | 0% | 0% | 51% | 0% | 1% | 0% | 30% | 0% | 0% | 7%
18 | N#Cc1ccc(Oc2ccc(Nc3ncnc4cc[nH]c34)cc2Cl)cc1 | 0% | 0% | 38% | 22% | 39% | 37% | 0% | 44% | 19% | 25% | 0% | 11% | 31% | 0% | 0% | 20% | 8% | 0% | 0% | 0%
19 | C[C@H]1CC[C@@H](C(=O)Nc2ccccc2)CN1c1cc(-c2ccc3c(N)n[nH]c3c2)nc(N)n1 [GSK2283293] | 0% | 0% | 0% | 0% | 0% | 0% | 3% | 11% | 0% | 0% | 11% | 100% | 17% | 0% | 0% | 3% | 0% | 0% | 0% | 0%
20 | Cc1ccc(O)cc1Nc1cc(C(F)(F)F)nc2ccc(-c3ccncc3)cc12 [GW630823] | 0% | 4% | 0% | 0% | 5% | 0% | 0% | 0% | 0% | 0% | 21% | 6% | 0% | 0% | 0% | 0% | 12% | 4% | 2% | 0%
21 | CC(=O)Nc1n[nH]c2ncc(-c3ccccc3)cc12 [SB-548492] | 0% | 8% | 42% | 23% | 35% | 19% | 21% | 87% | 0% | 21% | 37% | 4% | 30% | 2% | 0% | 62% | 0% | 8% | 6% | 3%
